{
  "source": "PubChem BioAssay (NCATS)",
  "note": "Inconclusive results are not listed. Active and inactive are the calls of the source. Calls come from the whole dose curve; as a rule, active = well fitted activation curve with a large enough effect; inconclusive = small, poorly fitted or top-dose-only effect; inactive = flat fitted curve, though single readings scatter.",
  "data": [
    {"test": "Primary redox qHTS assay for identification of artifact compounds. (AID 1845223);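 note: 0% = DMSO and 100% = reference compound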", "conditions": "Amplex Red/HRP redox cycling with DTT, fluorescence; series mostly up to 53.8 µM; redox activity (% of DA3003): at the top concentration", "in_short": "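Amplex Red (25 uM) and HRP (250 mU/mL) in HBSS, with compounds for 15 min, then 250 uM DTT for 30 min, room temperature, dark. Fluorescence 525/598 nm read; normalized to DMSO and 10 uM DA3003; Hill fit.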", "values": [
      {"smiles": "CC1CCC2(O1)C(C)(C)CC(O[C@@H]1O[C@H](CO[C@@H]3OC[C@](O)(CO)[C@H]3O)[C@@H](O)[C@H](O)[C@H]1O)CC2(C)O", "note": "(stereo not given in full)", "redox activity (% of DA3003)": "-0.224% [at 25.6 µM] (inactive)"},
      {"smiles": "C[C@]12CCC(=O)C=C1[C@@H](O)C[C@@H]1[C@@H]2[C@@H](O)C[C@@]2(C)[C@H]1CC[C@]2(O)C(=O)CO", "redox activity (% of DA3003)": "-3.66% (inactive)"},
      {"smiles": "C/C=C1\\[C@H](O[C@@H]2O[C@H](CO)[C@@H](O)[C@H](O)[C@H]2O)OC=C(C(=O)OC)[C@H]1CC(=O)OC", "redox activity (% of DA3003)": "12.6% [at 25.6 µM] (inactive)"},
      {"smiles": "CC(=O)O[C@H]1[C@H](C)[C@@H](O)[C@H]2[C@@H]1C=C(C(=O)O)[C@H]1C[C@@H]3[C@H]([C@H]21)[C@H]1C(=O)O[C@@H]2CC[C@@]3(C)O[C@]1(O)[C@@H]2C", "redox activity (% of DA3003)": "-18.3% [at 25.6 µM] (inactive)"},
      {"smiles": "NC(Cc1c[nH]c2ccccc12)C(=O)NC(CCC(=O)O)C(=O)O", "note": "(stereo not given)", "redox activity (% of DA3003)": "-3.22% (inactive)"},
      {"smiles": "C=C1C(OC(C)=O)C(=O)C2C(C)(C)C(OC(C)=O)CCC2(C)C1CC(OC(C)=O)/C(C)=C/COC(C)=O", "note": "(stereo not given)", "redox activity (% of DA3003)": "-9.36% [at 25.6 µM] (inactive)"},
      {"smiles": "CC1(C)CCC[C@@]2(C)[C@H]1[C@H](O)C=C1COC(=O)[C@@]12O", "redox activity (% of DA3003)": "13.9% (inactive)"},
      {"smiles": "COC(=O)c1cc(CN2CCN(C(=N)N)CC2)cc(C(=O)N2CCN(C(=O)c3ccc(C(=N)N)cc3)CC2)c1", "redox activity (% of DA3003)": "1.88% (inactive)"},
      {"smiles": "O=C1NC(=Nc2ccccc2F)S/C1=C\\c1ccc(C(=O)O)cc1", "redox activity (% of DA3003)": "-3.81% (inactive)"},
      {"smiles": "CC(=O)OC[C@@]12[C@@H](OC(C)=O)C[C@@H](C)[C@](C)([C@@H]3C[C@H]4C=CO[C@H]4O3)[C@H]1CCC[C@]21CO1", "redox activity (% of DA3003)": "-6.45% [at 25.6 µM] (inactive)"},
      {"smiles": "CNC(=O)c1ccc2cc([C@@]3(O)CCn4cncc43)ccc2c1", "redox activity (% of DA3003)": "-4.72% (inactive)"},
      {"smiles": "C=CC1(C)CC2=CCC3C(C)(C(=O)O)CCCC3(C)C2CC1OC(C)=O", "note": "(stereo not given)", "redox activity (% of DA3003)": "2.62% (inactive)"},
      {"smiles": "NCc1ccc(OCCCc2sc(-c3ccc4c(c3)/C(=N/Nc3nc5ccccc5s3)CCC4)nc2C(=O)O)cc1", "redox activity (% of DA3003)": "13.3% (inactive)"},
      {"smiles": "O=C(c1ccc(C#Cc2cccc(F)c2)cn1)N1CC2CC2C1", "note": "(stereo not given)", "redox activity (% of DA3003)": "5.37% (inactive)"},
      {"smiles": "CCOc1nc2cccc(C(=O)OCc3oc(=O)oc3C)c2n1Cc1ccc(-c2ccccc2-c2noc(O)n2)cc1", "redox activity (% of DA3003)": "10.6% (inactive)"},
      {"smiles": "CC(O)C(O)/C=C/C=C/C(=O)O[C@@H]1C=C2COC(=O)[C@]2(O)[C@@]2(C)CCCC(C)(C)C12", "note": "(stereo not given in full)", "redox activity (% of DA3003)": "-4.04% [at 25.6 µM] (inactive)"},
      {"smiles": "C=C1C2=CC(O)C(C)C1(C)CC/C(C)=C/CCC1(C)OC1C2=O", "note": "(stereo not given)", "redox activity (% of DA3003)": "0.154% (inactive)"},
      {"smiles": "C=C(C)[C@@H]1CC[C@](C)(O)[C@@H](OC(=O)c2ccccc2)C1", "redox activity (% of DA3003)": "-4.73% (inactive)"},
      {"smiles": "CCCOc1ccn2c(C(C)=O)cc(-c3ccccc3S(C)(=O)=O)c2c1", "redox activity (% of DA3003)": "15.9% (inactive)"},
      {"smiles": "Nc1ccn([C@@H]2C(F)=C(CO)[C@@H](O)[C@H]2O)c(=O)n1", "redox activity (% of DA3003)": "-7.88% (inactive)"},
      {"smiles": "C[C@@H]1CC[C@H]2C(C)(C)[C@H](O)[C@H](O)C[C@]2(C)[C@@]12Cc1c(O)cc3c(c1O2)CNC3=O", "redox activity (% of DA3003)": "6.65% (inactive)"},
      {"smiles": "OC[C@H]1O[C@@H](Oc2cc(O)cc(-c3cc4ccc(O)cc4o3)c2)[C@H](O)[C@@H](O)[C@@H]1O", "redox activity (% of DA3003)": "-1.6% [at 25.6 µM] (inactive)"},
      {"smiles": "CC1(C)CCC(C)(C)c2cc([C@@H](O)C(=O)Nc3ccc(C(=O)O)cc3F)ccc21", "redox activity (% of DA3003)": "22% (inactive)"},
      {"smiles": "CC1(C)CC2C(C1)C1(C)CCC13OC3(CO)C2O", "note": "(stereo not given)", "redox activity (% of DA3003)": "-0.985% (inactive)"},
      {"smiles": "c1ccc(C(OC2CCN(CCCc3nn[nH]n3)CC2)c2ccccc2)cc1", "redox activity (% of DA3003)": "-4.1% (inactive)"},
      {"smiles": "COc1cc(NC(=O)c2ccccn2)ccc1Cl", "redox activity (% of DA3003)": "-6.29% (inactive)"},
      {"smiles": "CC1(C)C(O)CCC2(C)C1C(O)C=C1COC(=O)C12O", "note": "(stereo not given)", "redox activity (% of DA3003)": "-1.58% (inactive)"},
      {"smiles": "Oc1ccc([C@H]2COc3cc(O)ccc3C2)cc1", "redox activity (% of DA3003)": "-4.2% (inactive)"},
      {"smiles": "CC(C)(O)C1CCC2(C)C3C(O)C4C(C13)C42CO", "note": "(stereo not given)", "redox activity (% of DA3003)": "-8.27% (inactive)"},
      {"smiles": "C=CCc1ccc(O[C@@H]2O[C@H](CO[C@@H]3O[C@H](CO)[C@@H](O)[C@H](O)[C@H]3O)[C@@H](O)[C@H](O)[C@H]2O)c(O)c1", "redox activity (% of DA3003)": "-16.7% [at 25.6 µM] (inactive)"}
    ]}
  ]
}
